Screening results as filed in PubChem BioAssay.
This is a sample that favours compounds with a hit; in the whole collection about 6.5% have one here.
Spn DPM-DC inh = inhibitors of Streptococcus pneumoniae diphosphomevalonate decarboxylase; purified DPM-DC, PK/LDH coupled NADH fluorescence; calls only at 10 µM; 0.49% of 65,000 active;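 active = the 320 compounds with the highest percent inhibition in the single-dose primary screen, excluding strongly autofluorescent ones, cut at about 32% in these data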;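 also: kinetic rate of NADH fluorescence loss reporting ADP formed by the decarboxylase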
MK inhibit = blocks S. pneumoniae mevalonate kinase; purified MK, PK/LDH-coupled NADH absorbance 340 nm; inhibition, % at 10 µM; 0.48% of 65,000 active; AID 555;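 active = ranked among the strongest by inhibition in the single 10 µM screen, a fixed top-ranked set picked for dose follow-up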
Fluor 339 460 = intrinsic fluorescence of library compounds, ex339/em460 – biochemical, MLSMR library, data from DPM-DC assay, artefact control, profiling panel; compound autofluorescence, ex339/em460 nm, NADH buffer; hits give high values; 1 = no-compound wells, NADH background; fluorescence fold increase at 10 µM; 5.5% of 65,000 active;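 active = at 10 µM, mean starting fluorescence two-fold or more over control wells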;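 also: signal is the first read of a kinetic run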
PMK inhibit = inhibitors of Streptococcus pneumoniae phosphomevalonate kinase | purified PMK, PK/LDH-coupled NADH absorbance 340 nm | inhibition, % at 10 µM | 0.49% of 65,000 active;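 active = top-ranked compounds by inhibition in the single 10 µM screen, taking a fixed number of the strongest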;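 also: 0% = full reaction with DMSO carrier and 100% = background rate without enzyme reaction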
NADH enzymes = inhibition of NAD/NADH coupling enzymes, library profiling; coupled PK/LDH NADH assays, four targets; IC50, µM (top dose mostly 10 µM), without a hit: top-dose inhibition; 0.02% of 65,000 active;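 active = single-dose screening hits from any of four coupled enzyme assays that gave an IC50 when retested across doses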;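 also: the DPM-DC format reads NADH fluorescence rather than 340 nm absorbance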
A340 absorber = compounds absorbing at 340 nm | fold change at 10 µM | 65,000 tested, under 10 active | compound absorbance at 340 nm, fold over control | AID 708;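 active = at 10 µM dose, initial 340 nm absorbance at least 2 fold that of control wells; inactive = change under 2 fold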;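 also: initial absorbance extrapolated from kinetic A340 decline of NADH oxidation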
Starred values were filed as active, the others as inactive.

Screening c1ccc2c(c1)ncn2Cc1nnc2sc(-c3ccc4c(c3)OCO4)nn12 returned MK inhibit 8.0, Fluor 339 460 3.8*, PMK inhibit 15.0, NADH enzymes 12.0% and A340 absorber 1.08.
Cc1noc(C)c1CSc1nnc(-c2ccncc2)n1-c1cccc(Cl)c1C was read as Spn DPM-DC inh inactive, MK inhibit 0.0, Fluor 339 460 1.04, PMK inhibit 25.0*, NADH enzymes 2.0% and A340 absorber 0.99.
For COc1cc(C(c2nnnn2C(C)(C)C)N2CCN(c3nc4ccccc4s3)CC2)ccc1O (stereo not given) the results were Spn DPM-DC inh inactive, MK inhibit 3.0, Fluor 339 460 1.13, PMK inhibit 4.0, NADH enzymes 2.0% and A340 absorber 1.
For CCOC(=O)N1CCN(C(=O)c2cc3c(=O)[nH]c4ccccc4c3s2)CC1 the results were MK inhibit 9.0, Fluor 339 460 3.74*, PMK inhibit 17.0, NADH enzymes 13.0% and A340 absorber 1.08.
`c1csc(Cn2c(-c3cccs3)nc3ccccc32)c1` gave Spn DPM-DC inh inactive, MK inhibit 13.0, Fluor 339 460 2.81*, PMK inhibit 3.0, NADH enzymes 14.0% and A340 absorber 1.05.
Screening Cc1cccn2c(=O)c3cc(C(=O)NC4CCS(=O)(=O)C4)sc3nc12 (stereo not given) returned MK inhibit 3.0, Fluor 339 460 2.12*, PMK inhibit 9.0, NADH enzymes 6.0% and A340 absorber 1.09.
Screening CCOC(=O)Nc1cc(=O)c2ccccc2o1 returned Spn DPM-DC inh inactive, MK inhibit 2.0, Fluor 339 460 1.57, PMK inhibit 0.0, NADH enzymes 3.0% and A340 absorber 1.
For CC(C)CC(=O)CN1C(=O)C2(OCCO2)c2ccccc21 the results were Spn DPM-DC inh inactive, MK inhibit 5.0, Fluor 339 460 1, PMK inhibit 10.0, NADH enzymes 1.0% and A340 absorber 0.98.
CCC(=O)Nc1ccc2oc(-c3cccc(C)c3)nc2c1 was read as MK inhibit 0.0, Fluor 339 460 2.33*, PMK inhibit 0.0, NADH enzymes 0.0% and A340 absorber 1.07.
Screening Cc1ccc(S(=O)(=O)NCC(c2ccccc2)N2CCN(CCC#N)CC2)cc1 (stereo not given) returned Spn DPM-DC inh inactive, MK inhibit 6.0, Fluor 339 460 1.12, PMK inhibit 0.0, NADH enzymes 2.0% and A340 absorber 1.13.
`COc1ccc(S(=O)(=O)NCCSCc2ccco2)cc1Cl` gave Spn DPM-DC inh inactive, MK inhibit 5.0, Fluor 339 460 1.07, PMK inhibit 0.0, NADH enzymes 1.0% and A340 absorber 1.02.
N=c1c(C(=O)NCc2ccc(F)cc2)cc2c(=O)n3ccccc3nc2n1Cc1ccco1 was read as Spn DPM-DC inh inactive, MK inhibit 0.0, Fluor 339 460 2.72*, PMK inhibit 7.0, NADH enzymes 7.0% and A340 absorber 1.07.
`COc1ncnc(OC)c1NC(=O)c1ccc(F)cc1` gave Spn DPM-DC inh inactive, MK inhibit 63.0*, Fluor 339 460 0.76, PMK inhibit 10.0, NADH enzymes 33.0% and A340 absorber 0.98.
Screening CCN(CC)C(=O)C1CCCN(Cc2ccc(OC)c(C)c2)C1 (stereo not given) returned Spn DPM-DC inh inactive, MK inhibit 51.0*, Fluor 339 460 1.1, PMK inhibit 0.0, NADH enzymes 17.0% and A340 absorber 1.09.
`C=CCNc1oc(-c2cccc3ccccc23)nc1C#N` gave MK inhibit 7.0, Fluor 339 460 2.93*, PMK inhibit 4.0, NADH enzymes 4.0% and A340 absorber 1.03.
For COc1ccc(-c2cc(C(=O)N3CCN(c4ccccn4)CC3)c3ccccc3n2)cc1 the results were Spn DPM-DC inh inactive, MK inhibit 0.0, Fluor 339 460 2.66*, PMK inhibit 16.0, NADH enzymes 9.0% and A340 absorber 1.08.
Fc1ccccc1Cn1nnc2c(-n3ccnc3)ncnc21 was read as Spn DPM-DC inh inactive, MK inhibit 0.0, Fluor 339 460 1, PMK inhibit 4.0, NADH enzymes 2.0% and A340 absorber 1.
CCN(CC)CCCN1C(=O)C(O)=C(C(=O)c2cccs2)C1c1ccccn1 (stereo not given) was read as Spn DPM-DC inh inactive, MK inhibit 7.0, Fluor 339 460 1.09, PMK inhibit 6.0, NADH enzymes 6.0% and A340 absorber 1.08.
O=C(c1cccc(F)c1)N1CCN(Cc2ccco2)CC1 was read as Spn DPM-DC inh inactive, MK inhibit 44.0*, Fluor 339 460 1.11, PMK inhibit 3.0, NADH enzymes 16.0% and A340 absorber 1.06.
`CCCCCCNC(=O)C(C#N)c1nc2ccccc2nc1N1CCOCC1` (stereo not given) gave Spn DPM-DC inh inactive, MK inhibit 8.0, Fluor 339 460 1.62, PMK inhibit 13.0, NADH enzymes 8.0% and A340 absorber 1.03.
Screening CC(C)C1(C)C(=O)N=C2c3ccccc3C(=O)N21 (stereo not given) returned Spn DPM-DC inh inactive, MK inhibit 4.0, Fluor 339 460 1.01, PMK inhibit 6.0, NADH enzymes 3.0% and A340 absorber 1.03.
CCOc1nnnc2c1sc1nc(N3CCOCC3)c3c(c12)CC(C)(C)OC3 was read as Spn DPM-DC inh inactive, MK inhibit 0.0, Fluor 339 460 1.04, PMK inhibit 4.0, NADH enzymes 2.0% and A340 absorber 1.01.
Screening O=C(Nc1ccc2nsnc2c1)c1ccc2c(c1)OCO2 returned Spn DPM-DC inh inactive, MK inhibit 7.0, Fluor 339 460 1.29, PMK inhibit 6.0, NADH enzymes 7.0% and A340 absorber 1.15.
For CCOc1ccc(-c2nnc(-c3ccco3)o2)cc1OCC the results were MK inhibit 12.0, Fluor 339 460 3.7*, PMK inhibit 10.0, NADH enzymes 11.0% and A340 absorber 1.04.
CCOC(=O)N1CCC(NC(=O)c2ccc3c(c2)sc2nc(-c4ccccc4)cn23)CC1 was read as Spn DPM-DC inh inactive, MK inhibit 12.0, Fluor 339 460 2*, PMK inhibit 11.0, NADH enzymes 8.0% and A340 absorber 0.98.
For CCn1c(COc2ccccc2C)nnc1SCC(=O)N1CCCCC1 the results were Spn DPM-DC inh inactive, MK inhibit 1.0, Fluor 339 460 1.06, PMK inhibit 27.0*, NADH enzymes 9.0% and A340 absorber 0.96.
Screening Cn1c(=O)c2c(nc(SCC(=O)NC3CCCCC3)n2C)n(C)c1=O returned Spn DPM-DC inh inactive, MK inhibit 9.0, Fluor 339 460 1.06, PMK inhibit 15.0, NADH enzymes 8.0% and A340 absorber 1.03.
Screening CCc1ccc2[nH]c(=O)c(CN(Cc3ccco3)S(=O)(=O)c3ccc4c(c3)OCCO4)cc2c1 returned Spn DPM-DC inh inactive, MK inhibit 8.0, Fluor 339 460 1.39, PMK inhibit 18.0, NADH enzymes 11.0% and A340 absorber 1.03.
`COc1cccc(CN(C)CC(=O)NC(=O)NCc2ccco2)c1` gave Spn DPM-DC inh inactive, MK inhibit 0.0, Fluor 339 460 1.02, PMK inhibit 16.0, NADH enzymes 3.0% and A340 absorber 1.01.
